Tests used:
Assay in all cases: DAPPL (digital affinity profiling via proximity ligation, sequencing); 10 mM Tris-HCl pH 7.5, 50 mM NaCl, 1 mM DTT, 4% glycerol, room temperature, 30 min; GST-TFs on glutathione beads, 16-mer random dsDNA library, 0.1% formaldehyde crosslink after washing; high values mean tight binding
Settings in all cases: protein: recombinant; tags: N-terminal GST; dsDNA, one strand shown
GABPA = target: T1, GABPA (Homo sapiens, UniProt Q06546 1-454)
T1 sequence: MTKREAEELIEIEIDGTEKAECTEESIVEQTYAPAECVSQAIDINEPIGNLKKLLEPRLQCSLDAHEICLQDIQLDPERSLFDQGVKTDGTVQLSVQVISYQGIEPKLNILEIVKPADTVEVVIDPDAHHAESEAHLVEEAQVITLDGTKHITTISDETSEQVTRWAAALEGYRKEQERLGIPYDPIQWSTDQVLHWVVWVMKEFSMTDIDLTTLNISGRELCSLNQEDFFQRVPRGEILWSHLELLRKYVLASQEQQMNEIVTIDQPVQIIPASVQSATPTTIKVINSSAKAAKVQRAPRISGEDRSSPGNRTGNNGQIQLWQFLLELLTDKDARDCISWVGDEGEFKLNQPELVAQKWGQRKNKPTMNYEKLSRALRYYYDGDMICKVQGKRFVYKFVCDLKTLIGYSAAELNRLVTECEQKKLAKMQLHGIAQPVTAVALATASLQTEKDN
How it was run: (§1)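 In yeast, human transcription factors were expressed with a GST fusion, then pulled down on glutathione beads and given DNA barcodes. Pooled with a tag-only sample, they were exposed to 200 nmole of a 16-mer random double-stranded DNA library (Tris/NaCl/DTT/glycerol buffer, room temperature, 30 min), washed, crosslinked with 0.1% formaldehyde, proximity-ligated using BsaI/T4 ligase for 1 h at 37 °C, PCR-amplified and read on an Illumina NextSeq500. Each hexamer's frequency of reads for a factor, divided by the matching frequency for the tag-only sample, gives the binding signal.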

EHF = target: T2, EHF (Homo sapiens, UniProt Q9NZC4 1-300)
T2 sequence: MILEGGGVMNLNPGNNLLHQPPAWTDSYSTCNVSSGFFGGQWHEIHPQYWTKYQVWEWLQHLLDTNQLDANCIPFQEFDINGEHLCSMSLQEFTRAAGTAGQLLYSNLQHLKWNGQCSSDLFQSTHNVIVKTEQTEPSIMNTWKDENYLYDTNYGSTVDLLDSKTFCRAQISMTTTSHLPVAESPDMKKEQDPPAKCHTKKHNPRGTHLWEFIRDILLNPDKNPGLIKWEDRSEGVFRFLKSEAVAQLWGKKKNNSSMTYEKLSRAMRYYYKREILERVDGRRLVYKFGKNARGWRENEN
How it was run: as §1

ELK3 = target: T3, ELK3 (Homo sapiens, UniProt P41970 1-407)
T3 sequence: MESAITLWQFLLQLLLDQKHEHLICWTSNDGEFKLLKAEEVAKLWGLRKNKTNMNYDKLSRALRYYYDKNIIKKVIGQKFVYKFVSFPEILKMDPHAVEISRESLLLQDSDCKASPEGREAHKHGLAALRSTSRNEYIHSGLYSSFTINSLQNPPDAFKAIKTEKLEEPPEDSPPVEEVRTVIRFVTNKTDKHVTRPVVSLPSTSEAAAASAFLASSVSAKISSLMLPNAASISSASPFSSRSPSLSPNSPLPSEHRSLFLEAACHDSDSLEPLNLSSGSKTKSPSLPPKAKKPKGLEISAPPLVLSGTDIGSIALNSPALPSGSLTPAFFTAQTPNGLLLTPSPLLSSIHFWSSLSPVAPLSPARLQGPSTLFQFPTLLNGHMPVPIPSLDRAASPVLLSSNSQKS
How it was run: as §1

ELF4 = ELF4 (Homo sapiens, UniProt Q99607 1-663)
How it was run: as §1

ETV7 = target: T4, ETV7 (Homo sapiens, UniProt Q9Y603 1-341)
T4 sequence: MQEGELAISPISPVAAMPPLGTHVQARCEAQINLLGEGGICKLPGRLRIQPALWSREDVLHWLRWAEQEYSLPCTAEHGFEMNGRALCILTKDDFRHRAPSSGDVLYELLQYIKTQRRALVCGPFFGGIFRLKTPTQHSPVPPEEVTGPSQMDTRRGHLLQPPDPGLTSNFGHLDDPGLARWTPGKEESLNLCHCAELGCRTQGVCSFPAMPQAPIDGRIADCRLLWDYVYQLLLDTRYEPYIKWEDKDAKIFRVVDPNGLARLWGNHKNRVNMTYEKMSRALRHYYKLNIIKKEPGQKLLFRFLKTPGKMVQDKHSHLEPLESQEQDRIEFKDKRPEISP
How it was run: as §1

ELF1 = ELF1 (Homo sapiens, UniProt P32519 1-619)
How it was run: as §1

SPI1 = SPI1 (Homo sapiens, UniProt P17947 1-270)
How it was run: as §1

ELK4 = target: T5, ELK4 (Homo sapiens, UniProt P28324-2 1-405)
T5 sequence: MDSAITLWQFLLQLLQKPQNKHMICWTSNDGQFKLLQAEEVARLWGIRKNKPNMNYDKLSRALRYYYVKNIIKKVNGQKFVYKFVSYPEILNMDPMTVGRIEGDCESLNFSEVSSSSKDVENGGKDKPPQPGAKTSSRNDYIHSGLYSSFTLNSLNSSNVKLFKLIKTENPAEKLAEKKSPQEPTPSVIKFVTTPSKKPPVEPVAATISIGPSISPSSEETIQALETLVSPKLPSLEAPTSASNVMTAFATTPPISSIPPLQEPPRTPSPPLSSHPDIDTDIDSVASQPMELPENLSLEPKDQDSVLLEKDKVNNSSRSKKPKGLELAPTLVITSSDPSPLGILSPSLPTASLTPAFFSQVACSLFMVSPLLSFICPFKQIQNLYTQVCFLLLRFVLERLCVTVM
How it was run: as §1

ETV2 = target: T6, ETV2 (Homo sapiens, UniProt O00321 1-342)
T6 sequence: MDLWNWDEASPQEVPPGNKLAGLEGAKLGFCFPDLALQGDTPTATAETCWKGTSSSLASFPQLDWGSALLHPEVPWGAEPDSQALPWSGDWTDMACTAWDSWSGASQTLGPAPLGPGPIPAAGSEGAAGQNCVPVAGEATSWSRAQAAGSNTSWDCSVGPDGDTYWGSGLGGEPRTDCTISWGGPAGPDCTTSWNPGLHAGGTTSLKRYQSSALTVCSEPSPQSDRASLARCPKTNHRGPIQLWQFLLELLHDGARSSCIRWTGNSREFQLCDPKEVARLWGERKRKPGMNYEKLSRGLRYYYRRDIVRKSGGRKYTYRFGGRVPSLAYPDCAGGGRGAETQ
How it was run: as §1

SPDEF = target: T7, SPDEF (Homo sapiens, UniProt O95238 1-335)
T7 sequence: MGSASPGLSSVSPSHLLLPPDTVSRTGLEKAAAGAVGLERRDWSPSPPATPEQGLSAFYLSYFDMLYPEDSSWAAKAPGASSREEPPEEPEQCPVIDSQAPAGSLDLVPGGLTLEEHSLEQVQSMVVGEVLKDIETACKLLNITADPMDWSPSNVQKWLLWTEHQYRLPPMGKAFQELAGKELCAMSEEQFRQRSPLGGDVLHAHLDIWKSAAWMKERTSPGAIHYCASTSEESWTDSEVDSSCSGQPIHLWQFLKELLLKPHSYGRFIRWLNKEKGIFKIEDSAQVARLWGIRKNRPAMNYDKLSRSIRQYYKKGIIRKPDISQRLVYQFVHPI
How it was run: as §1

ETV3 = target: T8, ETV3 (Homo sapiens, UniProt P41162-2 1-143)
T8 sequence: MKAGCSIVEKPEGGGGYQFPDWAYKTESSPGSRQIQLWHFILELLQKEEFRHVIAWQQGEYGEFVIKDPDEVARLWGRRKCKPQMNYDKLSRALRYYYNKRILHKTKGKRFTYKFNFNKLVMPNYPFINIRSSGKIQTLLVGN
How it was run: as §1

SPIB = SPIB (Homo sapiens, UniProt Q01892 1-262)
How it was run: as §1

ELF4, sequence (Q99607 whole entry): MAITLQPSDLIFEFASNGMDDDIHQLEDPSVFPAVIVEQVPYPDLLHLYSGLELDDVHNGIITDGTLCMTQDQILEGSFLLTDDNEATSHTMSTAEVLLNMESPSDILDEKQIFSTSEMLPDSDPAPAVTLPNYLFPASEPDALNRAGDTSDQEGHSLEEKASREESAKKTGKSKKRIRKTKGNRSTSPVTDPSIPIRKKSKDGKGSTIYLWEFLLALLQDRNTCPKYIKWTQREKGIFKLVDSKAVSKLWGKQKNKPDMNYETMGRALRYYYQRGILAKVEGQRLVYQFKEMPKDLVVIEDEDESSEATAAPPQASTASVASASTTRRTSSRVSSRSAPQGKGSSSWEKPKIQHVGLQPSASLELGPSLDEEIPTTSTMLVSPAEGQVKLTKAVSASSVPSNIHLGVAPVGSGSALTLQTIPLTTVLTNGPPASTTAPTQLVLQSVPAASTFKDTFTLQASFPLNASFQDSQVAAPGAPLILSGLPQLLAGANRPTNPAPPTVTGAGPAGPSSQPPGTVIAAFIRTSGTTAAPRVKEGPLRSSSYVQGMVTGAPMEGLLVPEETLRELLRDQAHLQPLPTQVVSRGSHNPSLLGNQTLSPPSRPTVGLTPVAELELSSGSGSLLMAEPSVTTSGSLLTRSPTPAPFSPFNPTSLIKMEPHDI
SPIB, sequence (Q01892 whole entry): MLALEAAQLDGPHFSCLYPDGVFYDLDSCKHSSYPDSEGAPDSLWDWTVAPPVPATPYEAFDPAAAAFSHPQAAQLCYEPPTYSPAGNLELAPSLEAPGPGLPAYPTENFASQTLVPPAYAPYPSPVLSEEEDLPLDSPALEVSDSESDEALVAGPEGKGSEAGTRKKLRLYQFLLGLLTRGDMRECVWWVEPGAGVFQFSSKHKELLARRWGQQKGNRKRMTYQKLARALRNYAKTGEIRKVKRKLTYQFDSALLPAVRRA
ELF1, sequence (P32519 whole entry): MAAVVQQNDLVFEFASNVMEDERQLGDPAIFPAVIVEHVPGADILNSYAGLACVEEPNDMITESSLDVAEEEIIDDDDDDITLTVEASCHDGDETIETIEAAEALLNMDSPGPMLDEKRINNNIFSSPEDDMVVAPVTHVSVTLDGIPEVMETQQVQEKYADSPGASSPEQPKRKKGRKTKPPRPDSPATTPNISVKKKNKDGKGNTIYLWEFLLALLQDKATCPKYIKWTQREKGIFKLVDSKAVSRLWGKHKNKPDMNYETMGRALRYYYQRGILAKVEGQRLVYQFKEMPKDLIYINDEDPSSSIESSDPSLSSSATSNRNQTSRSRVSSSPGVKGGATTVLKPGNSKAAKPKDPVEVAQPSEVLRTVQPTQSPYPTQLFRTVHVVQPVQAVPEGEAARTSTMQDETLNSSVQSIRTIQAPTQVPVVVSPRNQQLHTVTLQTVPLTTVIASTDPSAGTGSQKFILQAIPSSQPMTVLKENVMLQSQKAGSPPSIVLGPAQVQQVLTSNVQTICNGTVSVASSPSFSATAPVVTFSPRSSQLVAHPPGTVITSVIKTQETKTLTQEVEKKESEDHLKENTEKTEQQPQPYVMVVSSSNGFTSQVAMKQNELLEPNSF

Sequence: GCATAC
- binding signal (GABPA): 1.01 fold enrichment (6-mer frequency, TF over GST control)
- binding signal (EHF): 1.01 fold enrichment (6-mer frequency, TF over GST control)
- binding signal (ELK3): 1.05 fold enrichment (6-mer frequency, TF over GST control)
- binding signal (ELF4): 1.01 fold enrichment (6-mer frequency, TF over GST control)
- binding signal (ETV7): 1 fold enrichment (6-mer frequency, TF over GST control)

Sequence: ATAGAC
- binding signal (GABPA): 1.04 fold enrichment (6-mer frequency, TF over GST control)
- binding signal (ELF1): 1.03 fold enrichment (6-mer frequency, TF over GST control)
- binding signal (SPI1): 1.02 fold enrichment (6-mer frequency, TF over GST control)
- binding signal (ELF4): 1.01 fold enrichment (6-mer frequency, TF over GST control)
- binding signal (ELK4): 1.02 fold enrichment (6-mer frequency, TF over GST control)
- binding signal (ETV2): 1.08 fold enrichment (6-mer frequency, TF over GST control)
- binding signal (SPDEF): 1.01 fold enrichment (6-mer frequency, TF over GST control)
- binding signal (ETV7): 1.1 fold enrichment (6-mer frequency, TF over GST control)
- binding signal (ETV3): 1.02 fold enrichment (6-mer frequency, TF over GST control)

Sequence: CCGCGG
- binding signal (SPIB): 1.04 fold enrichment (6-mer frequency, TF over GST control)
- binding signal (ELF4): 1.01 fold enrichment (6-mer frequency, TF over GST control)

Reference: article PMC7862700, “An all-to-all approach to the identification of sequence-specific readers for epigenetic DNA modifications on cytosine”
